Source: PubChem BioAssay
Rows were chosen to be rich in hits. Some 2.3% of all compounds tested hit in one or more screens of this group.
CHRM1 PAM: potentiates human M1 receptor response to acetylcholine | P11229 | CHO-K1 hM1, Fluo-8 calcium fluorescence, ACh EC20; 0% = ACh EC20, 100% = maximal ACh | activation, % at 3 µM | 360,000 compounds, 0.088% hits; in the data active means activation above about 19%, passing the limit was not always enough
Target sequence (P11229 whole entry, looked up): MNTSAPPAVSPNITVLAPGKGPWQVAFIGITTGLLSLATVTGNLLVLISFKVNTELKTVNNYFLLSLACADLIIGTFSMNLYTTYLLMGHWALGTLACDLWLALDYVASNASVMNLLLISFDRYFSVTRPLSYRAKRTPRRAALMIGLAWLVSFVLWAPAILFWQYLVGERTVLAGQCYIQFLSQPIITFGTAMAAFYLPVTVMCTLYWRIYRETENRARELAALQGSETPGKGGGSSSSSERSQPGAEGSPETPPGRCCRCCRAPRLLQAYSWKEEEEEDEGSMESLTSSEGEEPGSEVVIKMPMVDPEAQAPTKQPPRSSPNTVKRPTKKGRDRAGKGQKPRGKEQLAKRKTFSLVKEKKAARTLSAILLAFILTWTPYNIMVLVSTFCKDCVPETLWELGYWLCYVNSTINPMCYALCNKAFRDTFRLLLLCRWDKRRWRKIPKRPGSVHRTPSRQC
CHRM1 agonist: activates human CHRM1 receptor. P11229. CHO-K1 hM1, Fluo-8 calcium fluorescence, agonist mode; 0% DMSO, 100% acetylcholine EC100. activation, % at 3 µM. 360,000 compounds, 0.33% hits. AID 588814;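 active means activation above the run's mean compound activation plus 3 SD, cut at about 16% in these data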;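 further: peak over basal fluorescence ratio within a 140 s kinetic read after compound addition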
M1 PAM parental: M1 PAM counterscreen hit in parental CHO-K1 cells. AID 602247. 360,000 compounds, 0.02% hits. activation, % at 3 µM. ATP EC20, Fluo-8 calcium fluorescence; 0% at ATP EC20, 100% at ATP max;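 active means activation above the run cutoff, the mean activation of all test compounds plus 3 SD, cut at about 40% in these data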;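 further: peak over basal fluorescence ratio in a 140 s read after ATP addition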
CHO-K1 Ca ag: M1 agonist counterscreen hit in parental CHO-K1 cells; AID 602248; Fluo-8 calcium fluorescence; scaled to maximal ATP response, vehicle zero; activation, % at 3 µM; 360,000 compounds, 0.48% hits; in the data active means activation above about 15%;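 further: untransfected CHO-K1 host cells lacking M1 receptor as counterscreen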
M1 antag: human CHRM1 antagonism; inhibition, % at 3 µM; AID 588852; 360,000 compounds, 1.3% hits; CHO-K1 hM1, Fluo-8 calcium fluorescence, ACh EC80 antagonist;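 active means percent inhibition above its own plate's cutoff, namely the mean of that plate's compound wells plus 3 SD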;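 further: peak over basal fluorescence ratio during 140 s after agonist addition; 0% = ACh EC80 plus DMSO and 100% = DMSO alone without agonist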
CHO-K1 Ca antag: nonselective inhibitor or artifact in parental CHO-K1 cells. ATP-induced calcium, Fluo-8 fluorescence. inhibition, % at 3 µM. 360,000 compounds, 0.6% hits. AID 602250;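 active means inhibition above a per-plate cutoff, the plate's mean sample inhibition plus 3 SD, cut at about 24% in these data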;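 further: 0% = DMSO plus EC80 ATP and 100% = DMSO alone without ATP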
* marks the source's active call; other numbers are inactive results.

SMILES	CHRM1 PAM	CHRM1 agonist	M1 PAM parental	CHO-K1 Ca ag	M1 antag	CHO-K1 Ca antag
COc1cccc(CNC(=S)Nc2cc(C)ccc2C)c1	4	-13	7	0	0	1
O=C(NCCN1CCN(S(=O)(=O)c2ccc(F)cc2)CC1)C(=O)NCc1ccccc1	2	-4	0	3	-2	24*
C[C@@H]1CN([C@H](C)CO)C(=O)c2cc(C#CC3CCCCC3)cnc2O[C@H]1CN(C)Cc1cccnc1	-28	-11	0	0	34*	12
CC(/C=N\NC(=O)CN1CCN(S(=O)(=O)c2ccc(C)cc2)CC1)=C\c1ccccc1	4	-6	2	1	-5	6
CCN(CC)c1ccc2nc3ccccc3[n+](CC)c2c1	-30	-10	16	0	69*	-12
O=C(COc1ccc(S(=O)(=O)N2CCOCC2)cc1)Nc1ccc(Br)cc1	0	-1	10	6	-1	-5
C#Cc1cccc(C(=O)N2CCCC(C(=O)c3ccc(OC)cc3C)C2)c1 (stereo not drawn)	1	-4	-22	1	-2	25*
C=CCN(CC=C)S(=O)(=O)c1ccc2nc(NC(=O)C(C)C)sc2c1	-6	24*	43*	33*	-5	-14
CCOC(=O)C1CCN(CC(C)(C)NS(=O)(=O)c2ccc(C)cc2)CC1	27*	-12	4	2	-27	-15
Oc1ccc(C[C@H]2CN([C@@H](Cc3ccc(O)cc3)CN3CCC[C@@H]3CN3C(=S)NC[C@@H]3Cc3ccccc3)C(=S)N2CCc2ccccc2)cc1	4	-1	0	0	11	34*
Cc1cc(Cl)ccc1NC(=S)NCCc1ccc(Cl)cc1	-11	-2	-9	2	22	25*
COc1cc2[nH]c(=O)n(CCC(=O)N3CC=C(c4ccccc4)CC3)c(=O)c2cc1OC	-2	-2	9	1	16	-13
Cc1ccc(/C=C2\SC(N3CCN(C(c4ccccc4)c4ccccc4)CC3)=NC2=O)o1	-26	-11	21	1	52*	-11
NC(=O)c1ccc(N2CCN(S(=O)(=O)c3cccs3)CC2)c([N+](=O)[O-])c1	-14	3	-8	17*	35*	23
COc1ccccc1C(=O)NCc1ccccn1	3	-7	0	0	-5	-3
CC(C)NC(=O)C1(C)Cc2c(-c3ccc(N(C)C)cc3)ccnc2O1 (stereo not drawn)	-5	-4	-5	0	11	10
COc1cc(OC)c(NC(=O)c2sc3ncn(CC(=O)N4CCOCC4)c(=O)c3c2C)cc1Cl	6	-1	15	1	-5	-21
COc1ccc(C2(C)NC(=O)N(CC(=O)Nc3cccnc3Cl)C2=O)cc1 (stereo not drawn)	8	10	-3	6	-7	0
CCOc1ccccc1N(CC(=O)N1CCC(C)CC1)S(=O)(=O)c1ccc(C)cc1	-16	-7	-22	-1	32*	8
CSCCC(NC(=O)c1ccc(Cl)cc1Cl)C(=O)NCc1ccccn1 (stereo not drawn)	7	-3	17	0	-12	35*
COc1ccc(F)c(CN2CCCC(CO)(Cc3cccc(Cl)c3)C2)c1 (stereo not drawn)	6	-4	2	1	-9	1
O=C(Nc1cccc(C(F)(F)F)c1)N1CCC(c2nc(-c3ccc(F)cc3)no2)CC1	-34	-9	-5	9	65*	-1
Cc1ccc(CC(=O)Nc2ccc(S(=O)(=O)Nc3nccc(C)n3)cc2)cc1	6	0	5	-1	-8	-9
O=C([C@H]1O[C@@H](n2ccc(=O)[nH]c2=O)[C@H](O)[C@@H]1O)N1CCSC1	-4	-3	-3	0	-3	0
CCN(CC)CCNC(=O)c1ccc2c(=O)n(C3CCCC3)c(=S)[nH]c2c1	-24	-7	23	3	57*	-5
SMILES	CHRM1 PAM	CHRM1 agonist	M1 PAM parental	CHO-K1 Ca ag	M1 antag	CHO-K1 Ca antag
O=C(CN1CCCCCC1)Nc1ccccc1Oc1ccccc1	-26	-9	16	0	41*	-18
Cc1ccc2c(c1)N(C(=O)CCC(=O)N1CCN(c3ccccn3)CC1)CCO2	-7	-8	-9	0	36*	10
O=C(CN1C2CCCC1CC(NC(=O)C1CCCCC1)C2)Nc1ccccc1 (stereo not drawn)	3	-10	9	1	-7	-12
Cn1nc(C(F)(F)F)c(/C=N/OC(=O)c2ccccc2)c1SCc1ccccc1Cl	-21	-5	4	0	41*	-8
CCOC(=O)N1CCN(C2=Nc3cccc4cccc2c34)CC1	-23	-8	-12	0	84*	10
CS(=O)(=O)c1cnc(-c2ccccc2)nc1-c1ccccc1Cl	-14	-8	5	4	15	14
CCCCCC[n+]1c(-c2ccc(Cl)cc2Cl)csc1Nc1ccccc1	1	-3	9	0	-7	6
CC(Oc1ccc(Br)cc1)C(=O)Nc1nnc(C2CC2)s1 (stereo not drawn)	6	18*	22	13	-9	-7
O=C1NC(=O)/C(=C\c2ccc(O)cc2O)S1	1	-4	1	12	4	12
COc1ccc(C(=O)Nc2ccnn2C2CCN(C(=O)c3cnsn3)CC2)cc1	10	-1	3	0	-12	-5
COc1cc(OC)c(Nc2cc(C)nc3nc(C)nn23)cc1Cl	2	-3	12	0	103*	0
O=C(NC(=O)c1cnccc1C(F)(F)F)Nc1ccccc1	16	-4	-12	1	-18	8
CCS(=O)(=O)c1ncc(CO)n1CCc1ccccc1	3	-1	11	0	-14	-9
Cc1ccc(/C=N/NC(=O)c2nnn(-c3nonc3N)c2-c2cccs2)cc1	13	69*	30	33*	6	1
Fc1ccccc1Cc1noc(CN2CCC(OCc3cccnc3)CC2)n1	8	-10	7	1	-4	-10
CN1CCN(c2ncnc3c2ncn3[C@H]2CN(Cc3ccc(-c4ccccc4)cc3)C[C@@H](CO)O2)CC1	-3	1	16	6	-3	-3
CC(C)(C)c1cc(NC(=O)Nc2ccc(Br)cc2Cl)no1	-16	-6	9	0	28*	-15
COc1ccc2c(c1)C=C(CN1CCN(C3CCCC3)C(CCO)C1)CO2 (stereo not drawn)	-20	-4	15	0	95*	-19
